# In the library only some 3.5% were active in any assay of this set; here they are far more common.
# Pf apPOL inh: Pf-apPOL DNA polymerase inhibition; Recombinant Pf-apPOL, molecular beacon fluorescence, 1.5 h; inhibition, % at 10 µM; hit rate 0.25% among 210,000
# mHTT CaM bind: disrupts binding of mutant huntingtin to calmodulin; P42858; AlphaScreen His-mHTT/GST-CaM binding, luminescence; inhibition, % at 15 µM; hit rate 3.6% among 190,000;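 also: 0% = both proteins with DMSO and 100% = one protein alone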
# Active calls of the source: *; i = inactive; . = no result shown; ! = repeats disagree. Rule as the data show it: active = inhibition above about 50%; inactive = the rest.
SMILES,Pf apPOL inh,mHTT CaM bind
O=C(O)c1cccc(S(=O)(=O)N2CCCCCC2)c1,-3,-15
Cc1sc2cc(C(=O)N3CCC(C)CC3)[nH]c2c1CN1CCOCC1,-7,69*
COc1ccc(NC(=O)C2CCCN(C(=O)c3cc(C)cc(C)c3)C2)cc1Cl (configuration not stated),2,0
COc1ccc(CNC(=O)C2CN(S(=O)(=O)c3cccnc3)CC23CCCCC3)cc1 (configuration not stated),-3,3
COc1ccc(-c2ccc(N(C)C)cc2)cc1[C@H]1[C@@H]2C=CCC[C@@]2(C)C(=O)N1Cc1ccccc1,-2,73*
O=C(c1ccc(Sc2cccc(Cl)c2)c([N+](=O)[O-])c1)N1CCC2(CC1)OCCO2,-8,60*
COc1ccc(CNC(=O)NC2(C(F)(F)F)Oc3ccccc3O2)cc1,6,5
OC1(c2ccccc2)CCN(Cc2ccccc2)C1 (configuration not stated),-4,-4
O=C(Sc1cccc2cccnc12)c1ccc([N+](=O)[O-])cc1,-2,100*
Cn1ncc(N2CCCC(C(=O)NCc3cccs3)C2)cc1=O (configuration not stated),-7,0
CCC1=NN(C(=O)c2ccc(Br)cc2)C(O)(c2ccccc2)C1 (configuration not stated),5,36
O=C(Nc1ccccc1)c1ccc(-c2cnc(N3CCCC3)nc2)cc1,-1,-7
O=c1[nH]c2ccc(S(=O)(=O)NCc3ccc4c(c3)OCO4)cc2[nH]c1=O,-4,-2
Cc1cc(NC(=O)C2CCN(C(=O)c3cc(-c4ccccc4)on3)CC2)no1,-4,-14
COc1ccccc1Nc1cc(C(F)(F)F)nc2c(OC)ccc(OC)c12,6,69*
CCCCN(CC)S(=O)(=O)c1ccc(C(=O)Nc2nc(-c3ccccn3)cs2)cc1,-7,96*
c1ccc(-n2ncc3c(NCc4cccs4)ncnc32)cc1,-2,1
O=C(C(=Cc1cccs1)c1ccsc1)N1CCOCC1,-6,.
COc1ccc2oc(=Nc3ccccc3F)c(C(=O)NC(C)=O)cc2c1,92*,4
Fc1cccc(Cl)c1CON=Cc1ccc(Cl)cc1Cl,-3,.
O=C(Nc1cccc(C(F)(F)F)c1)N1CCC2(CC1)Nc1ccccc1-n1cccc12,4,97*
CCC(=O)Nc1ccc(NC(=O)COc2ccc(CC)cc2)cc1,-2,-6
COc1cccc(C2CC(c3ccc(C)c(C)c3)Nc3ncnn32)c1OC (configuration not stated),-2,53*
O=C(Cn1cnc2nc(N3CCCC(C(=O)NC4CC4)C3)sc2c1=O)NC1CCCC1 (configuration not stated),-3,-3
CCSc1nnc(NC(=O)CCCn2nc(-c3cccs3)ccc2=O)s1,-7,-5
SMILES,Pf apPOL inh,mHTT CaM bind
COc1cccc(CN2CCCC2c2cc(C(C)C)on2)c1OC (configuration not stated),0,-2
Cc1ccc(CNC(=O)C2(C)CCCN(C(=O)NC3CCCCC3)C2)cc1 (configuration not stated),5,-7
CC1(C)Nc2sc3c(c2-c2nnnn21)CCCC3,.,56*
CN1CCN(C(=O)c2ccc(N3CCNC(c4ccccc4)C3)nc2)CC1 (configuration not stated),-3,-4
Cc1cc(Oc2ccccc2F)nc(N2CCOCC2)n1,-6,-22
O=S(=O)(C=Cc1ccccc1)c1ccc(F)c(Cl)c1,0,.
c1cc(-c2nnc(Nc3ccc4c(c3)OCCO4)o2)[nH]n1,.,-1
COCCn1cc2c3c(cccc31)CN(C(=O)Cc1ccc(Cl)cc1)CC2,-2,81*
O=C(NC(c1ccccc1)c1ccccc1)c1cccnc1,3,-5
CCOc1ccc(NC(=O)c2ccc(OC)c(I)c2)cc1,-2,-4
Cc1cnc(NC(=O)C2CC3CCC2C3)s1 (configuration not stated),-2,1
O=c1cc(CO)oc(C(Nc2ccccn2)c2ccc(F)cc2)c1O (configuration not stated),-2,33
Cc1nnc(N2C(=O)C(O)=C(C(=O)c3ccco3)C2c2cccc([N+](=O)[O-])c2)s1 (configuration not stated),-5,1
Cc1cccc(S(=O)(=O)N2CCC(c3nc(CNC(=O)C4CC4)cs3)CC2)c1,-4,3
O=C(Nc1ccc(Cl)cc1)C1CCCN(c2nccc3sccc23)C1 (configuration not stated),-7,-10
CC1CCN(C(=O)CSc2cn(Cc3ccccc3Cl)c3ccccc23)CC1,-5,58*
CCOC(=O)C1CCC(CNC(=O)N2CC(CC)Oc3ccccc32)CC1 (configuration not stated),2,-7
CN(C)c1ccc(C(=O)Nc2ccc(O)c3c(=O)cc(-c4ccccc4Cl)oc23)cc1,2,54*
CCOC(=O)CCC(=O)N1CCC(Oc2nc3c(C)ccc(C)c3s2)CC1,-11,28
COc1ccccc1C=C1Oc2c(ccc3c2CN(CCN2CCOCC2)CO3)C1=O,-24,57*
CN1CCc2cc(C(CNC(=O)c3cccs3)N3CCOCC3)ccc21 (configuration not stated),-19,95*
